High-throughput results from PubChem.
MITF act: activators of MITF-driven TRPM1 promoter reporter, primary screen, cell-based, SK-MEL-5, luciferase, single point; SK-MEL-5 TRPM1-promoter luciferase, 24 h; % of positive control, neutral wells = 0; activation, % at 12.5 µM; 0.75% of 300,000 active;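 active means mean activation of at least 80% with every replicate also reaching 80%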;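 further: 0% = neutral control wells and 100% = parthenolide positive control wells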
INS-1E GSIS act: GLuc luminescence reporter in INS-1E cells, primary screen for activators of glucose-dependent secretion of insulin; INS-1E GLuc reporter insulin secretion, 2-3 h; activation, % at 16.6 µM; 0.61% of 370,000 active;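 active means lowest replicate activation of at least 40%, so every replicate reaches that level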;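 further: 0% = median of neutral control wells and 100% = median of IBMX positive control wells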
NSD2 inh: NSD2 histone methyltransferase inhibitors, primary screen, biochemical, AlphaScreen, single concentration, set 2 | Histone-lysine N-methyltransferase NSD2 (Homo sapiens), O96028 | NSD2 peptide methylation, 120 min | inhibition, % at 12.5 µM | 0.54% of 310,000 active
Target sequence (O96028 whole entry, looked up): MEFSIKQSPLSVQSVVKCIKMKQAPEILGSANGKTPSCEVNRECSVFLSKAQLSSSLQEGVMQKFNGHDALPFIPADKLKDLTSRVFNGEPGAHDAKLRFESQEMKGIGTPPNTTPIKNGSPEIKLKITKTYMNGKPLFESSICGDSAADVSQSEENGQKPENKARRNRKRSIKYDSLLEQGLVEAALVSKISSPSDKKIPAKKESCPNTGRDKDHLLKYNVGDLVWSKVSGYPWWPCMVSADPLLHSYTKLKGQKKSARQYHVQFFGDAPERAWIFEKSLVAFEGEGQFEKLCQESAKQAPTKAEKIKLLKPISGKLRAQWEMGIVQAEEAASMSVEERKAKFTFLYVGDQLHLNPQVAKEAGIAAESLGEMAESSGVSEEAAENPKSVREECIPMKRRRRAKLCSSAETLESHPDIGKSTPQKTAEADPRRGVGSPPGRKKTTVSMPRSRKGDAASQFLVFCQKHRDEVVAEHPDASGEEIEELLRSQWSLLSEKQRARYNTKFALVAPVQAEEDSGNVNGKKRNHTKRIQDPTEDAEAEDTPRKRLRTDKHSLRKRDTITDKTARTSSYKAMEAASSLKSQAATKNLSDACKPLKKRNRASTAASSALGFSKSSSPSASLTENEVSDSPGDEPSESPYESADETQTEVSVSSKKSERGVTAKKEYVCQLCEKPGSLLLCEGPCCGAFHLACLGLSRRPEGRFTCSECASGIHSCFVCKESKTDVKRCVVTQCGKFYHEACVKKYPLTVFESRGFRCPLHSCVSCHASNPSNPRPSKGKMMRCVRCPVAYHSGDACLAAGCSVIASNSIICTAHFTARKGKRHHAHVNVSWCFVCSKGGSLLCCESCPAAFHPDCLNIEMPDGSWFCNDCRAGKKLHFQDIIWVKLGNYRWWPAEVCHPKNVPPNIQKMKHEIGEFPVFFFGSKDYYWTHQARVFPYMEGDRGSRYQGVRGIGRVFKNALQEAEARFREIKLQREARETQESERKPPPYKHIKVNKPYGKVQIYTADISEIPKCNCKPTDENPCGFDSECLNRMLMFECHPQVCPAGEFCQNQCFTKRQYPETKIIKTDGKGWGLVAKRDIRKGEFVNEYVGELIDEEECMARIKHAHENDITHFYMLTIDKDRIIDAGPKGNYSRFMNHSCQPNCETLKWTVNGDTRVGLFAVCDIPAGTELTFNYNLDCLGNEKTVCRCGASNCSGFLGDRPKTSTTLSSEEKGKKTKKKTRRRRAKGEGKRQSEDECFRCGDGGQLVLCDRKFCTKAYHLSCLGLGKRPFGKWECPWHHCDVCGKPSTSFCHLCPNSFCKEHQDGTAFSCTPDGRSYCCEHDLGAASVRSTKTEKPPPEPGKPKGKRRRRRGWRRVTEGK
miR122 inh: miR-122 Renilla sensor signal increase in Huh7, primary screen, miR-122 inhibitor project, cell-based, single point, plate reader. Huh7 miR-122 Renilla luciferase sensor, 48 h; neutral wells = 0, positive control = 100. activation (reporter increase), % at 12.5 µM. 0.3% of 340,000 active. AID 602342, 2012;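 active means mean replicate activation score at least 90 and every replicate individually at or above 90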;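 further: higher luciferase means less miR-122 activity so hits act as miR-122 inhibitors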
DYRK1A inh: rat Dyrk1A kinase inhibitors, primary screen, biochemical, single point, plate reader; Dual specificity tyrosine-phosphorylation-regulated kinase 1A (Rattus norvegicus), Q63470; ADP-Glo luminescence, NFATc1 peptide; inhibition, % at 12.5 µM; 0.43% of 310,000 active;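 further: plate controls were vehicle with enzyme for no effect and no enzyme for full effect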
Wnt act: Wnt/beta-catenin pathway activators, primary screen, cell-based, plate reader, single point. Wnt/beta-catenin reporter cell assay, activator. activation, % at 9.35 µM. 1.2% of 300,000 active; in the data active means activation above about 30%, passing the limit was not always enough;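 further: 0% = neutral control wells and 100% = positive control wells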
An asterisk follows results filed as active; [ ] = remark or other dose. An excerpt weighted towards active compounds, which were near 2.4% of everything screened. Unless noted, no stated cut-off is given here; in the data, active means inhibition above about 50%; inactive means the rest.

How did COc1ccc(S(=O)(=O)N2N=C(C)Oc3ccccc3C2=O)cc1 do in these assays?
MITF act: -17; NSD2 inh: 9; miR122 inh: 123*; DYRK1A inh: 0; Wnt act: -24

Results for COc1cccc(CN2CC3(C2)CN(C(=O)C2CC2)[C@@H](CO)c2c3c3ccc(OC)cc3n2C)c1 ?
INS-1E GSIS act: 26

How did CN1CCN(C(=S)NC(=O)c2ccc(C(C)(C)C)cc2)CC1 do in these assays?
MITF act: 11; NSD2 inh: -1; miR122 inh: -8; DYRK1A inh: 8; Wnt act: -2

What do the screens show for `COc1ccc(-c2noc(CCC(=O)Nc3cccnc3)n2)cc1OC`?
MITF act: 15; INS-1E GSIS act: 66*; miR122 inh: 1; DYRK1A inh: -1; Wnt act: 0

What do the screens show for `Cn1cnc(S(=O)(=O)N[C@H]2CC[C@@H](CC(=O)NCC3CC3)O[C@@H]2CO)c1`?
INS-1E GSIS act: 7

What do the screens show for `CC(C)CC#Cc1ccc2c(c1)O[C@@H](CN(C)CC1CCOCC1)[C@@H](C)CN([C@@H](C)CO)S2(=O)=O`?
INS-1E GSIS act: -3; miR122 inh: -4[16.7 µM]

Results for O=C(Cc1ccccc1)Nc1cc2c(cc1Cl)OCCCO2 ?
MITF act: 94*; INS-1E GSIS act: -2; NSD2 inh: 0; miR122 inh: -2; DYRK1A inh: -5; Wnt act: 14

What do the screens show for `O=C(/C=C/c1ccc(Cl)cc1Cl)Nc1ccc(-c2nnc3n2CCCCC3)cc1`?
NSD2 inh: 0

What do the screens show for `C[C@@H]1CN([C@@H](C)CO)C(=O)c2cccc(NC(=O)Nc3ccc(F)cc3)c2O[C@H]1CN(C)Cc1ccc(Oc2ccccc2)cc1`?
INS-1E GSIS act: -6; miR122 inh: -3[16.7 µM]

What do the screens show for `CCC(=O)Nc1ccc2c(c1)C(=O)N(C)[C@H]1CC[C@@H](CC(=O)NCC3CC3)O[C@@H]1CO2`?
INS-1E GSIS act: 3; miR122 inh: -3[16.7 µM]

Results for Cn1c(SCc2nnc3n2CCCCC3)nc2ccccc21 ?
MITF act: -6; INS-1E GSIS act: 66*; NSD2 inh: -5; miR122 inh: -1; Wnt act: -5

Results for O=C(NCC1CCCO1)c1cc(-c2ccc(F)cc2)no1 (stereo not drawn) ?
MITF act: 12; INS-1E GSIS act: 3; NSD2 inh: 1; DYRK1A inh: 11; Wnt act: 39*

How did Cc1c(CC(=O)N[C@@H](C)C(=O)O)c(=O)oc2cc3c(cc12)CCC(C)(C)O3 do in these assays?
MITF act: 5; INS-1E GSIS act: 24; NSD2 inh: 1; miR122 inh: -7; DYRK1A inh: 0; Wnt act: 2

What do the screens show for `CCOc1ccc(C(=O)O/N=C(\N)c2ccccn2)cc1`?
INS-1E GSIS act: -2; NSD2 inh: -7; miR122 inh: -5; DYRK1A inh: 26; Wnt act: -4

How did COc1ccc(C)cc1S(=O)(=O)Nc1cccc(SC)c1 do in these assays?
MITF act: 2; NSD2 inh: 3; miR122 inh: 166*; DYRK1A inh: 8

Results for O=C(N/N=C/c1ccc(Br)s1)c1ccco1 ?
MITF act: inconclusive; INS-1E GSIS act: -6; NSD2 inh: 1; DYRK1A inh: 3; Wnt act: 43*

How did Cc1cccc(C)c1N1CCN(C(=O)Nc2ccc3c(c2)OCCO3)CC1 do in these assays?
miR122 inh: -1; DYRK1A inh: 0; Wnt act: 45*

Results for COc1ccc(C(=O)c2oc3ccc(OC)cc3c2NC(C)=O)cc1 ?
MITF act: 5; INS-1E GSIS act: 13; NSD2 inh: 5; DYRK1A inh: 2; Wnt act: -1

Results for COc1ccccc1-c1cn(CC[C@@H]2CC[C@H](NC(=O)c3ccccc3F)[C@@H](CO)O2)nn1 ?
INS-1E GSIS act: 0

What do the screens show for `O=C(O)/C=C/C(=O)Nc1ccccc1C(=O)OCC(=O)c1ccc2c(c1)OCCO2`?
MITF act: 15; INS-1E GSIS act: 4; NSD2 inh: 0; Wnt act: 32*

What do the screens show for `CCC(C)NC(=O)c1cc2cc3ccc(OC)cc3nc2s1` (stereo not drawn)?
MITF act: 32; NSD2 inh: 0; miR122 inh: -5; DYRK1A inh: 2; Wnt act: 45*

Results for Cc1ccc2c(c1)c1c(n2C)-c2[nH]ncc2CC1 ?
NSD2 inh: 4; miR122 inh: -11; DYRK1A inh: 46; Wnt act: 41*

How did c1ccc(-c2nnc(SCc3ccncc3)o2)cc1 do in these assays?
INS-1E GSIS act: 8; NSD2 inh: -3; miR122 inh: -1; Wnt act: 1

How did COc1ccc(-c2nc3cc(NC(=S)NC(=O)Cc4ccccc4)ccc3o2)cc1 do in these assays?
MITF act: 97*; INS-1E GSIS act: 4; NSD2 inh: 0; miR122 inh: -9; DYRK1A inh: 1

What do the screens show for `Cn1ccc(NC(=O)c2ccc(Cl)cc2Cl)n1`?
MITF act: inconclusive; INS-1E GSIS act: 7; NSD2 inh: -1; Wnt act: 35*

What do the screens show for `O=[N+]([O-])c1c(NCCCO)cc(Sc2nc3ccccc3s2)c2nonc12`?
MITF act: -67; INS-1E GSIS act: 134*; miR122 inh: 4; DYRK1A inh: 12

How did Cc1ccc(S(=O)(=O)NCC[C@H]2CC[C@H](NC(=O)Nc3cccc(F)c3)[C@@H](CO)O2)cc1 do in these assays?
INS-1E GSIS act: -6

Results for CCc1noc(C)c1C(=O)Nc1nc(-c2cccs2)cs1 ?
MITF act: 24; INS-1E GSIS act: 15; NSD2 inh: 2; miR122 inh: -3; DYRK1A inh: 3; Wnt act: 12

What do the screens show for `CCC(C)n1c(NC(=O)c2ccccc2)c(C#N)c2nc3ccccc3nc21` (stereo not drawn)?
MITF act: -3; INS-1E GSIS act: -45; miR122 inh: -11; DYRK1A inh: -10; Wnt act: -3

How did CO[C@@H]1CN(C)C(=O)c2cc(NC(=O)Nc3cccc(F)c3)ccc2OC[C@@H](C)N(C(=O)Nc2cccc(F)c2)C[C@H]1C do in these assays?
INS-1E GSIS act: -4; miR122 inh: -8[16.7 µM]
